# Results: PubChem BioAssay (Tox21)
# Values joined by “and” are separate entries in the source; they are usually repeats but may differ in a detail not shown here. Identical values can stand only once. Some compounds were tested as several samples or in several runs, with calls that do not always agree. Active and inactive are the calls of the source. Entries that show only a call come without a potency. Unless noted, calls come from the whole dose curve; as a rule, active = well fitted curve in the direction sought with a large enough effect in the repeat runs; inconclusive = weak or mixed curves; inactive = no such curve, though single readings can be large; an effect the other way counts as inactive or inconclusive.
# What was measured:
# [1] = qHTS assay to identify small molecule antagonists of the thyroid receptor (TR) signaling pathway (AID 743065); note: nearly all actives have a fitted effect of over 55% in size; note: potency is the fitted concentration of half-maximal effect
# Procedure, shortened: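 Antagonism measured as loss of luciferase signal in GH3 cells stably carrying a TRE-luciferase reporter, co-treated with compound and T3 (1 nM final) for 23.5 h at 37 C. Viability was read in the same well by CellTiter-Fluor.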
# [2] = system: thyroid hormone receptor (rat, GH3 cells); assay: qHTS assay to identify small molecule agonists of the thyroid receptor (TR) signaling pathway (AID 743066; calls by dose curve)
# [3] = molecular target: Estrogen receptor (Homo sapiens) (UniProt P03372); assay: qHTS assay to identify small molecule antagonists of the estrogen receptor alpha (ER-alpha) signaling pathway (AID 743069; active = well fitted curve in the direction sought with a large enough effect in the signal ratio in the repeat runs, not every such curve was filed as active; inconclusive = weak or mixed curves, or effect the other way; inactive = no such curve, though single readings can be large or run the other way; the % refers to the signal ratio; note: potency is the fitted concentration of half-maximal effect)
# Sequence of Estrogen receptor (Homo sapiens) (P03372 whole entry, looked up): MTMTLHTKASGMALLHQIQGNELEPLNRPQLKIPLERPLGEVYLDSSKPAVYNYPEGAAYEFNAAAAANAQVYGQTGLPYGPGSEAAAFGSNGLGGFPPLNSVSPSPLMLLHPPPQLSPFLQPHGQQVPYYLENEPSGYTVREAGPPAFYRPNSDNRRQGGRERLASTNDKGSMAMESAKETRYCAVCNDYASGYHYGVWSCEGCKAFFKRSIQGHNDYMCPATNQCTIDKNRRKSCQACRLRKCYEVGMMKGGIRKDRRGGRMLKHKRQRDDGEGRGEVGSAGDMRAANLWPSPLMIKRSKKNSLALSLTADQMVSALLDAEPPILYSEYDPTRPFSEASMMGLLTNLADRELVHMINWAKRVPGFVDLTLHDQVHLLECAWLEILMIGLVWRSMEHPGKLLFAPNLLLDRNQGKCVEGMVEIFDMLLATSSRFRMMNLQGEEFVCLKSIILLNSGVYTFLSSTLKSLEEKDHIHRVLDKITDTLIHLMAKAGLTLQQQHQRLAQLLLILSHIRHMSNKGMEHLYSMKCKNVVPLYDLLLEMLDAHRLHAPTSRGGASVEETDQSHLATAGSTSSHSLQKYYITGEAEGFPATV
# Procedure, shortened: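 ER-alpha-UAS-bla GripTite HEK293 line; 2% charcoal-stripped FBS overnight; plated, 4 hr 37C/5% CO2; cpd in DMSO + 17beta-estradiol, 18 hr 37C; LiveBLAzer B/G FRET substrate 2 hr RT; fluorescence intensity.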
# [4] = qHTS assay to identify small molecule antagonists of the estrogen receptor alpha (ER-alpha) signaling pathway - cell viability counter screen (AID 743074; calls by dose curve;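 note: HEK293 cells carrying ER-alpha-UAS-bla reporter stimulated with 17beta-estradiol; nearly all actives have a fitted effect of over 45% in size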; note: potency is the fitted concentration of half-maximal effect)
# [5] = molecular target: Estrogen receptor (Homo sapiens) (UniProt P03372); assay: qHTS assay to identify small molecule agonists of the estrogen receptor alpha (ER-alpha) signaling pathway (AID 743075; calls by dose curve;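 note: HEK293 GripTite cells with ER-alpha and UAS-driven beta-lactamase reporter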)
# [6] = molecular target: Estrogen receptor (Homo sapiens) (UniProt P03372); assay: qHTS assay to identify small molecule agonists of the estrogen receptor alpha (ER-alpha) signaling pathway using the BG1 cell line (AID 743079); note: nearly all actives have a fitted effect of over 20% in size; note: potency is the fitted concentration of half-maximal effect
# [7] = qHTS assay to identify small molecule antagonists of the estrogen receptor alpha (ER-alpha) signaling pathway using the BG1 cell line (AID 743080; calls by dose curve;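 note: BG1 cells stimulated with 17beta-estradiol alongside compound; series mostly up to about 70 µM; nearly all actives have a fitted effect of over 25% in size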)
# Procedure, shortened: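 Readout is ONE-Glo luminescence, taken 30 min at room temperature after reagent addition, preceded by a CellTiter-Fluor viability read; BG1-Luc-4E2 cells had received compound and 17beta-estradiol for 21.5 h at 37 C.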
# [8] = qHTS assay to identify small molecule antagonists of the estrogen receptor alpha (ER-alpha) signaling pathway using the BG1 cell line - cell viability counter screen (AID 743081);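 note: compound given together with 17beta-estradiol as the ER stimulus; nearly all actives have a fitted effect of over 45% in size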; note: potency is the fitted concentration of half-maximal effect
# [9] = molecular target: Aromatase (Homo sapiens) (UniProt P11511); assay: qHTS assay to identify aromatase inhibitors (AID 743083); note: nearly all actives have a fitted effect of over 55% in size; note: potency is the fitted concentration of half-maximal effect
# Sequence of Aromatase (Homo sapiens) (P11511 whole entry, looked up): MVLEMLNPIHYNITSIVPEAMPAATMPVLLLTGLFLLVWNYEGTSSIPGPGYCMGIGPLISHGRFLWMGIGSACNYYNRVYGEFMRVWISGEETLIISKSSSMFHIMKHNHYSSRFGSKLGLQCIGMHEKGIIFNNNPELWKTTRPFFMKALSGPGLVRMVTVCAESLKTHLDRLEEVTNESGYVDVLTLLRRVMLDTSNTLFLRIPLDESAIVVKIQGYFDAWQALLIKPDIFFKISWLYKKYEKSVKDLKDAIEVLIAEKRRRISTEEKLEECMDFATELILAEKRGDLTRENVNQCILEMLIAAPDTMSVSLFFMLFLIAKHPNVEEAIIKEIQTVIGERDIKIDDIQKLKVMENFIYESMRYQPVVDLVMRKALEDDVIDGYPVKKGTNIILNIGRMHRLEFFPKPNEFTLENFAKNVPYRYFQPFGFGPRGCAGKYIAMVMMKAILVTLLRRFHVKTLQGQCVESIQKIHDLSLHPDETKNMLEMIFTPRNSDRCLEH
# [10] = qHTS assay to identify aromatase inhibitors - cell viability counter screen (AID 743084);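 note: cells stimulated with testosterone during compound exposure; nearly all actives have a fitted effect of over 55% in size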; note: potency is the fitted concentration of half-maximal effect
# [11] = molecular target: Aryl hydrocarbon receptor (Homo sapiens) (UniProt P35869); assay: qHTS assay to identify small molecule that activate the aryl hydrocarbon receptor (AhR) signaling pathway (AID 743085); note: nearly all actives have a fitted effect of over 15% in size; note: potency is the fitted concentration of half-maximal effect;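 for activation: HG2L7.5c1 human HepG2 liver cells with stably integrated DRE-driven firefly reporter; series mostly up to about 70 µM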
# Sequence of Aryl hydrocarbon receptor (Homo sapiens) (P35869 whole entry, looked up): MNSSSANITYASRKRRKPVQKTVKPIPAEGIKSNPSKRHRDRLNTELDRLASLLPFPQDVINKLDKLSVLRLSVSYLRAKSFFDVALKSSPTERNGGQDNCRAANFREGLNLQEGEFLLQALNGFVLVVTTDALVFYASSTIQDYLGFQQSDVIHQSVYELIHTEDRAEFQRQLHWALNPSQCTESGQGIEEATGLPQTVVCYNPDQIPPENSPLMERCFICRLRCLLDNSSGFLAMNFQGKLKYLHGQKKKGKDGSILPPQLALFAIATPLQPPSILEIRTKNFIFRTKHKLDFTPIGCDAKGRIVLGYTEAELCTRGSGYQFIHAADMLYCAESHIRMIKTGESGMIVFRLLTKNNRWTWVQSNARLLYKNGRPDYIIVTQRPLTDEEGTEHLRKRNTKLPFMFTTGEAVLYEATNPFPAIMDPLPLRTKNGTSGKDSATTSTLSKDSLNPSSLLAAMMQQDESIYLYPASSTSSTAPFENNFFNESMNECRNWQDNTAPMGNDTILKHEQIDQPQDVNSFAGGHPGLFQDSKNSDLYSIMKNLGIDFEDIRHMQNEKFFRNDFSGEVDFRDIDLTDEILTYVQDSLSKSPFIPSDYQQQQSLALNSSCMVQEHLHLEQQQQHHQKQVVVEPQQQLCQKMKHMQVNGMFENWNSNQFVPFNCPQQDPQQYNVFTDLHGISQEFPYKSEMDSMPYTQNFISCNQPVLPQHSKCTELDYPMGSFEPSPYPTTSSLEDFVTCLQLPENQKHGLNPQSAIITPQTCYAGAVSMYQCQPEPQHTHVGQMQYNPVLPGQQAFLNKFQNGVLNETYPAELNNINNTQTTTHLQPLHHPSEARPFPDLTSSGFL
# Procedure, shortened: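 Luminescence (ONE-Glo) from a dioxin-responsive-element luciferase reporter in HG2L7.5c1 HepG2 cells after 24 hr compound exposure at 37C; viability measured by CellTiter-Fluor fluorescence beforehand.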
# [12] = qHTS assay to identify small molecule that activate the aryl hydrocarbon receptor (AhR) signaling pathway - cell viability counter screen (AID 743086); note: nearly all actives have a fitted effect of over 45% in size; note: potency is the fitted concentration of half-maximal effect
# Procedure, shortened: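 Cytotoxicity counter screen: CellTiter-Fluor signal (30 min, 37 C) in 4000 HepG2 cells/well carrying the DRE-luciferase reporter, following 24 h compound exposure at 37 C.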
# [13] = molecular target: Peroxisome proliferator-activated receptor gamma (Homo sapiens) (UniProt P37231); assay: qHTS assay to identify small molecule agonists of the peroxisome proliferator-activated receptor gamma (PPARg) signaling pathway (AID 743094; active = well fitted activation curve with a large enough effect in the signal ratio in the repeat runs, not every such curve was filed as active; inconclusive = weak or mixed curves, or effect the other way; inactive = no such curve, though single readings can be large or run the other way; the % refers to the signal ratio; note: potency is the fitted concentration of half-maximal effect)
# Sequence of Peroxisome proliferator-activated receptor gamma (Homo sapiens) (P37231 whole entry, looked up): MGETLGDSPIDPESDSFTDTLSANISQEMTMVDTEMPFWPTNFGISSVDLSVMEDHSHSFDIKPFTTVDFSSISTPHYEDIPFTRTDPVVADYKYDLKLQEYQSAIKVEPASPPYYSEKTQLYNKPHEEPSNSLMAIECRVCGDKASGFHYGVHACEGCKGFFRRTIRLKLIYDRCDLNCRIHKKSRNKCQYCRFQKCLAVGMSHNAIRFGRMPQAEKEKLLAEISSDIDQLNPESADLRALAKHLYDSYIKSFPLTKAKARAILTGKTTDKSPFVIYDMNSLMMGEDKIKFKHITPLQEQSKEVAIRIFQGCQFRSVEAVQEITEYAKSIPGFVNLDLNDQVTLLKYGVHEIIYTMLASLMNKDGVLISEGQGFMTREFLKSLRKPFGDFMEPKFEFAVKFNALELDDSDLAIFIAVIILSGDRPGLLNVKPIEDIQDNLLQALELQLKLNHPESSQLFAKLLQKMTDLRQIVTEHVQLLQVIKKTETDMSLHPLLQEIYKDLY
# Procedure, shortened: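 Beta-lactamase FRET fluorescence was the read-out after a 1 h room-temperature substrate step, following 17 h compound treatment at 37C of HEK293H cells expressing a UAS-driven bla reporter responsive to PPARg.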
# [14] = molecular target: Peroxisome proliferator-activated receptor gamma (Homo sapiens) (UniProt P37231); assay: qHTS assay to identify small molecule antagonists of the peroxisome proliferator-activated receptor gamma (PPARg) signaling pathway (AID 743191; calls by dose curve; note: series mostly up to about 63 µM; nearly all actives have a fitted effect of over 30% in size)
# Procedure, shortened: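 Beta-lactamase reporter under UAS control in HEK293H PPARg-bla cells; compound treatment 17 h at 37C. Read-out: fluorescence intensity after 1 h room-temperature incubation with LiveBLAzer B/G FRET substrate.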
# [15] = qHTS assay to identify small molecule antagonists of the peroxisome proliferator-activated receptor gamma (PPARg) signaling pathway - cell viability counter screen (AID 743194); note: nearly all actives have a fitted effect of over 55% in size; note: potency is the fitted concentration of half-maximal effect
# Procedure, shortened: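 Viability was measured as CellTiter-Glo luminescence in GeneBLAzer PPARg UAS-bla HEK293H cells. These cells had been exposed 17 h at 37 C to compounds together with rosiglitazone at 50 nM final, with the beta-lactamase readout taken in the same wells.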
# [16] = qHTS assay for small molecule agonists of the antioxidant response element (ARE) signaling pathway (AID 743202; active = well fitted activation curve with a large enough effect in the signal ratio in the repeat runs, not every such curve was filed as active; inconclusive = weak or mixed curves, or effect the other way; inactive = no such curve, though single readings can be large or run the other way; the % refers to the signal ratio; note: potency is the fitted concentration of half-maximal effect)
# Procedure, shortened: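 Quantitative high-throughput format in HepG2 cells bearing an integrated ARE-beta-lactamase reporter. Compound exposure lasted 16 h at 37 C, and fluorescence was read 2 h after adding LiveBLAzer B/G substrate at room temperature.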
# [17] = qHTS assay for small molecule agonists of the antioxidant response element (ARE) signaling pathway - cell viability counter screen (AID 743203; calls by dose curve; note: nearly all actives have a fitted effect of over 55% in size; note: potency is the fitted concentration of half-maximal effect)
# Procedure, shortened: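 HepG2 cells carrying ARE-driven beta-lactamase; 2,000 cells/well; 5 hrs plating; compound pinned from DMSO; 16 hrs 37C/5% CO2; CellTiter-Glo added; 30 min RT; luminescence.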
# [18] = qHTS assay for small molecule activators of the heat shock response signaling pathway - cell viability counter screen (AID 743209); note: nearly all actives have a fitted effect of over 50% in size; note: potency is the fitted concentration of half-maximal effect
# Procedure, shortened: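 Luminescence from CellTiter-Glo, added after the beta-lactamase FRET read, gave the viability signal. Cells were HSE-bla HeLa treated with DMSO-dissolved compounds for 5 h at 37 C following overnight plating.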
# [19] = qHTS assay for small molecule activators of the heat shock response signaling pathway (AID 743210; active = well fitted activation curve with a large enough effect in the signal ratio in the repeat runs, with a control signal flat, not every such curve was filed as active; inconclusive = weak or mixed curves; the % refers to the signal ratio;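 note: HeLa cells with beta-lactamase reporter driven by heat shock elements; series mostly up to about 63 µM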)
# Procedure, shortened: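 HeLa HSE-bla cells, overnight plating; cpd in DMSO 5 h, 37 C; LiveBLAzer B/G FRET substrate 2.5 h RT; fluorescence intensity read.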
# [20] = qHTS assay to identify small molecule agonists of the peroxisome proliferator-activated receptor delta (PPARd) signaling pathway - cell viability counter screen (AID 743211); note: nearly all actives have a fitted effect of over 55% in size; note: potency is the fitted concentration of half-maximal effect
# Procedure, shortened: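 Viability was measured as CellTiter-Glo luminescence (30 min, room temperature) in the same wells as the beta-lactamase readout. GeneBLAzer PPARd UAS-bla HEK293H cells received compound after 5 h plating and were incubated 17 h at 37 C.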
Compound,Potency [1],Potency [2],Potency [3],Potency [4],Potency [5],Potency [6],Potency [7],Potency [8],Potency [9],Potency [10],Potency [11],Potency [12],Potency [13],Potency [14],Potency [15],Potency [16],Potency [17],Potency [18],Potency [19],Potency [20]
CC(=O)CC/C=C(\C)CCC=C(C)C,inactive,inactive,inactive,inactive,inactive,inactive,inactive,inactive,inactive,inactive,inactive,inactive,inactive,inactive,inactive,inactive,inactive,inactive,inactive,–
OCCO,inactive,inactive,inactive,inactive,inactive,inactive,inactive,inactive,inactive,inactive,inactive,inactive,inactive,inactive,inactive,inactive,inactive,inactive,inactive,inactive
COc1ccccc1/C=C/C=O,62.8 µM (active),inactive,inactive,inactive,inactive,inactive,inactive,inactive,inactive,inactive,–,inactive,inactive,–,inactive,inactive,inactive,inactive,–,inactive
OC(CCl)CCl,inactive,inactive,inactive,inactive,inactive,inactive,inactive,inactive,inactive,inactive,inactive,inactive,inactive,–,inactive,inactive,inactive,inactive,inactive,–
CCC(C)(O)CCCC(C)C (centres undefined),inactive,inactive,inactive,inactive,inactive,inactive,inactive,inactive,inactive,inactive,inactive,inactive,inactive,–,inactive,inactive,inactive,inactive,inactive,inactive
CC(C(=O)O)c1cccc(C(=O)c2ccccc2)c1 (centres undefined),inactive,inactive,inactive,inactive,inactive,inactive,inactive,inactive,inactive,inactive,inactive,inactive,inactive,–,inactive,inactive,inactive,inactive,inactive,inactive
O=C(/C=C/c1ccccc1)OCc1ccccc1,inactive,inactive,inactive,inactive,inactive,29.8 µM (active),inactive,inactive,inactive,inactive,inactive,inactive,inactive,–,inactive,–,inactive,inactive,inactive,inactive
CC(C)OC=O,inactive,inactive,inactive,inactive,inactive,inactive,inactive,inactive,inactive,inactive,inactive,inactive,inactive,inactive,inactive,inactive,inactive,inactive,inactive,–
CC(CCC(=O)O)(c1ccc(O)cc1)c1ccc(O)cc1,inactive,inactive,inactive,inactive,inactive,61.1 µM (active),inactive,inactive,inactive,inactive,inactive,inactive,inactive,–,inactive,inactive,inactive,inactive,inactive,inactive
CC1=CC2C3CC(C=C3C)C2C1 (centres undefined),inactive,inactive,inactive,inactive,inactive,inactive,inactive,inactive,inactive,inactive,inactive,inactive,inactive,–,inactive,inactive and 27.3 µM (active),inactive,inactive,inactive,–
c1cc(N(CC2CO2)CC2CO2)ccc1OCC1CO1 (centres undefined),4.86 µM (active) and 3.86 µM (active),inactive,–,inactive,inactive,inactive,–,inactive,24.4 µM (active) and 54.5 µM (active),27.3 µM (active),inactive,–,–,–,–,27.3 µM (active) and 19.3 µM (active),inactive,–,–,–
Cc1ncc[nH]1,inactive,inactive,–,inactive,–,–,–,inactive,inactive,inactive,inactive and 48.5 µM (active),inactive,inactive,–,inactive,inactive,inactive,inactive,–,–
CC(=O)Oc1ccccc1C(=O)Nc1ncc([N+](=O)[O-])s1,11.9 µM (active) and 7.85 µM (active),inactive,inactive,7.56 µM (active),inactive,0.668 µM (active),–,–,inactive and 19.7 µM (active),22.1 µM (active),10.6 µM (active) and inactive,inactive and 17.6 µM (active),inactive,–,1.58 µM (active) and 5.31 µM (active),inactive,–,1.19 µM (active),inactive,–
O=Cc1ccccc1O,inactive,inactive,inactive,–,inactive,–,inactive,inactive,inactive,inactive,inactive,inactive,inactive,inactive,inactive,inactive,inactive,inactive,–,inactive
COC(=O)c1ccccc1,inactive,inactive,–,inactive,–,–,–,inactive,inactive,inactive,inactive,inactive,inactive,–,inactive,inactive,inactive,inactive,–,–
O=C1OC2(c3cc(Br)c(O)c(Br)c3Oc3c2cc(Br)c(O)c3Br)c2c(Cl)c(Cl)c(Cl)c(Cl)c21,54.5 µM (active) and 41.6 µM (active),inactive,inactive,–,inactive,inactive,–,8.64 µM (active) and 18.6 µM (active),inactive,4.86 µM (active) and 8.31 µM (active),inactive,9.7 µM (active) and 5.88 µM (active),–,–,inactive,inactive,inactive,inactive,–,–
CCCCCCCCCC(=O)OC,inactive,inactive,–,inactive,–,–,–,inactive,inactive,inactive,inactive,inactive,inactive,–,inactive,inactive,inactive,inactive,inactive,inactive
Oc1ccc(O)cc1,21.1 µM (active) and 30.5 µM (active) and 30.6 µM (active),inactive,–,inactive,inactive,inactive,inactive,inactive,inactive and 60.8 µM (active),inactive and 54.2 µM (active),–,inactive,–,–,inactive,–,inactive,inactive,–,inactive
Cc1cccc(N(C)C(=S)Oc2ccc3ccccc3c2)c1,inactive,inactive,inactive,inactive,inactive,–,–,inactive,inactive,inactive,–,inactive,inactive,–,inactive,–,inactive,inactive,–,–
O=C(O)c1ccccc1Nc1cccc(C(F)(F)F)c1,23.7 µM (active) and 27.3 µM (active),inactive,–,inactive,inactive,inactive,inactive,inactive,inactive,inactive,inactive,inactive,inactive,–,inactive,54.5 µM (active),inactive,inactive,–,inactive
c1ccc2cc(Nc3ccc(Nc4ccc5ccccc5c4)cc3)ccc2c1,inactive,inactive,–,inactive,–,–,–,inactive,inactive,inactive,30.8 µM (active) and 30.6 µM (active),inactive,22 µM (active),–,inactive,inactive,inactive,inactive,–,–
CCCCC(CC)COP(=O)(OCC(CC)CCCC)OCC(CC)CCCC (centres undefined),inactive,inactive,–,inactive,–,–,–,inactive,inactive,inactive,inactive,inactive,inactive,inactive,inactive,inactive,inactive,inactive,inactive,–
O=CCc1ccccc1,inactive,inactive,–,inactive,–,–,–,inactive,inactive,inactive,inactive,inactive,inactive,–,inactive,–,inactive,inactive,inactive,inactive
Nc1ccc(S(=O)(=O)Nc2cnc3ccccc3n2)cc1,inactive,inactive,–,inactive,–,–,–,inactive,inactive,inactive,inactive,inactive,inactive,–,inactive,inactive,inactive,inactive,–,inactive
Cc1ccc2c(n1)Oc1ccc(C(C)C(=O)OCC(=O)N(C)C)cc1C2 (centres undefined),inactive,inactive,inactive,inactive,inactive,inactive,–,inactive,inactive,inactive,11.9 µM (active),inactive,inactive,–,inactive,inactive,inactive,inactive,inactive,inactive
O=c1oc(=O)c2cc3c(=O)oc(=O)c3cc12,inactive,inactive,–,inactive,–,–,–,inactive,inactive,inactive,inactive,inactive,inactive,inactive,inactive,2.73 µM (active),inactive,inactive,–,–
CCOCCOCCO,inactive,inactive,–,inactive,–,–,–,inactive,inactive,inactive,inactive,inactive,inactive,–,inactive,inactive,inactive,inactive,inactive,inactive
COC(=O)C1=C(C)NC(C)=C(C(=O)OCCN(C)Cc2ccccc2)C1c1cccc([N+](=O)[O-])c1 (centres undefined),9.44 µM (active) and 17.1 µM (active),inactive,23.9 µM [inconclusive] (active),inactive,inactive,–,–,54.2 µM (active),29.8 µM (active) and 60.8 µM (active),21.1 µM (active) and 54.2 µM (active),inactive,–,–,–,24.4 µM (active) and 33.5 µM (active),–,24.2 µM (active) and 26.6 µM (active),inactive,–,24.4 µM (active) and 26.6 µM (active)
